Measured values taken from PubChem BioAssay (NCATS).
Records with an inconclusive call do not appear. Entries that show only a call come without a potency. Calls of active or inactive are those of the source. Calls come from the whole dose curve; as a rule, active = well fitted inhibition curve with a large enough effect; inconclusive = small, poorly fitted or top-dose-only effect; inactive = flat fitted curve, though single readings scatter.

Assay: P-glycoprotein substrates identified in KB-8-5-11 adenocarcinoma cell line, qHTS therapeutic library screen (AID 1346987); note: nearly all actives have a fitted effect of over 65% in size
Conditions: KB-8-5-11 (P-gp overexpressing) viability, CellTiter-Glo, 72 h; series mostly up to 44.5 µM
Text: The ATP-binding cassette transporters P-glycoprotein (P-gp) is known to limit brain penetration of many chemotherapy drugs. […] As such, we developed a high-throughput screen (HTS) to identify substrates of P-gp from a series of chemical libraries including the National Center for Advancing Translational Sciences Pharmaceutical Collection NPC, 2,816 compounds), testing a total of 10,804 compounds, most of which have known mechanisms of action. We used the CellTiter-Glo viability assay to test library compounds against the parental KB-3-1 human cervical adenocarcinoma cell line and the colchicine-selected sub-line KB-8-5-11 that over-expresses P-gp. KB-8-5-11 cells were also tested in the presence of a P-gp inhibitor (tariquidar) to assess reversability of transporter-mediated resistance. Of the tested compounds, a total of 90 P-gp substrates were identified including 55 newly identified P-gp substrates. Substrates were confirmed using an orthogonal killing assay against HEK-293 cells transfected with P-gp. As exemplars, we confirmed that […] (cyclin-dependent kinase inhibitor); AT9283, (Janus kinase 2/3 inhibitor); ispinesib (kinesin spindle protein inhibitor); gedatolisib (PKI-587, phosphoinositide 3-kinase/mammalian target of rampamycin inhibitor); GSK-690693 (AKT inhibitor); and KW-2478 (heat shock protein 90 inhibitor) were substrates , and direct ATPase stimulation was assessed. ABCG2 was also found to confer high levels of resistance to AT9283, GSK-690693 and gedatolisib, while ispinesib, AT7519 and KW-2478 were weaker substrates.
The HeLa derivative cell line, KB-3-1, and its colchicine-selected, P-gp-overexpressing subline, KB-8-5-11 were maintained in DMEM with 10% FCS and Pen/Strep with glutamine at 37 degree C in 5% CO2. For KB-8-5-11 cells, colchicine was added to the medium at a concentration of 100 ng/mL. HEK-293 cells transfected with empty vector (pcDNA) or vector containing human ABCB1 (MDR-19) or ABCG2 (R-5) have been described previously (Robey, Lin, Qiu, Chan & Bates, 2011) and were maintained in EMEM supplemented with 10% FCS, Pen/Strep and glutamine with 2 mg/ml G418 to select for the expression of the transporter. Cultures were confirmed to be free of mycoplasma infection using the MycoAlert Mycoplasma Detection Kit (Lonza, Walkersville, MD). For the screen, assay medium was identical to culture medium except for KB-8-5-11 where colchicine was excluded from the medium.
All cell lines were plated into 1536-well plates at 500 cells/well in 5 uL media. Compounds were then pinned in dose-response using a 1536-head pin tool (Kalypsis, San Diego, CA) and plates were incubated at 37 degree C in 5% CO2 for an additional 72 h. CellTiter-Glo reagent (Promega) was dispensed into the wells, incubated for 5 min and luminescence was read on a ViewLux instrument (Perkin-Elmer). Cytotoxic compounds were defined as those that yielded a curve class of -1.1, -1.2, -2.1, -2.2, -2.3, or -2.4, a maximum response of >50% and an AC50 of < 10 uM. Cherry-picked hits from screening analysis were tested with both the KB pair of cell lines, and the pcDNA (empty vector control) and MDR-19 (P-gp overexpressing) pair were tested, in the absence and presence of tariquidar.
Potency is the fitted concentration of half-maximal effect.

| Structure (SMILES) | Potency |
| --- | --- |
| Nc1ncnc(Nc2ccc(OCc3ccccc3)c(Cl)c2)c1/C=N/OCCN1CCOCC1 | 16.4 µM (active) |
| O=C1NC(=O)C(c2c[nH]c3ccccc23)=C1c1c[nH]c2ccccc12 | inactive |
| CC(C)n1cc(-c2ccc(Oc3ccccc3)cc2)c2c(N)ncnc21 | 9.2 µM (active) |
| O=C1CCCC2=C1C(c1ccccc1Br)N=C(Nc1nc3ccccc3o1)N2 (stereo not given) | inactive |
| COC(=O)[C@]12CCC(C)(C)C[C@@H]1[C@@H]1C(=O)C=C3[C@]4(C)C=C(C#N)C(=O)C(C)(C)[C@@H]4CC[C@@]3(C)[C@]1(C)CC2 | 1.46 µM (active) |
| COC1(c2sc3c(N4CCOCC4)nc(-c4cnc(N)nc4)nc3c2C)COC1 | 0.184 µM (active) |
| C=C(C)[C@@H]1CCC2=CC(=O)C[C@@H](C)[C@]2(C)C1 | inactive |
| C=CCN(/C=C1\C(=O)OC(COC)C2(C)C1=C(O)C(=O)C1=C2C(OC(C)=O)CC2(C)C(=O)CCC12)CC=C (stereo not given) | inactive |
| NC1CCCN(c2c(/C=C3\SC(=O)NC3=O)cccc2-c2ccccc2)C1 (stereo not given) | inactive |
| O=C1CCCC2=C1C(c1ccncc1Br)N=C(Nc1nc3ccccc3o1)N2 (stereo not given) | inactive |
| C[C@@H](Nc1cc(F)cc(F)c1)c1cc(C(=O)N(C)C)cc2c(=O)cc(N3CCOCC3)oc12 | inactive |
| Oc1cc(CNC(=S)/C=C/c2cc(O)c(O)c(Br)c2)cc(O)c1O | 7.31 µM (active) |
| NC(=O)c1sc(-c2ccsc2)cc1N | inactive |
| COc1ccc2cc1Oc1ccc(cc1)CC1c3cc(c(OC)cc3CCN1C)Oc1c(OC)c(OC)c(OC)c3c1C(C2)N(C)CC3 (stereo not given) | inactive |
| COc1cc2c(cc1OC)/C(=C/c1ccc(O)cc1)C(=O)N2 | inactive |
| OC[C@H]1O[C@@H](O[C@@H]2OC=C[C@H]3[C@H](O)[C@@H]4O[C@]4(CO)[C@@H]23)[C@H](O)[C@@H](O)[C@@H]1O | inactive |
| CCCCCCC(=O)O[C@H]1CC[C@H]2[C@@H]3CCc4cc(O)ccc4[C@H]3CC[C@]12C | 7.31 µM (active) |
| Cc1ccc(OCCSc2ncccn2)c(Br)c1 | inactive |
| O=C1c2ccccc2-c2nc3nnnn3nc21 (tested in a mixture with another compound) | 0.92 µM (active) |
| N#Cc1cccc(C#N)c1-c1nc2c3ccccc3c3cc(Cl)ccc3c2[nH]1 | 23.1 µM (active) |

| Structure (SMILES) | Potency |
| --- | --- |
| CC(C)C(N)C(=O)OCC(CO)OCn1cnc2c(=O)[nH]c(N)nc21 (stereo not given) | inactive |
| CCOc1ccc(/C=C2\SC(=O)N(CCN)C2=O)cc1 | inactive |
| OC(CNCCc1c[nH]c2ccccc12)Cn1c2ccccc2c2ccccc21 (stereo not given) | 16.4 µM (active) |
| O=c1[nH]ccc2c(S(=O)(=O)N3CCCNCC3)cccc12 | inactive |
| O=C1OC(/C=C/c2ccccc2)=NC/1=C\c1cccnc1 | inactive |
| COc1cc(/C=C\c2ccc(O)cc2)cc(OC)c1 | inactive |
| CN1CCN(CCC=C2c3ccccc3Sc3ccc(S(=O)(=O)N(C)C)cc32)CC1 | 23.1 µM (active) |
| O=C(NCCO)c1cc(C(=O)NCCO)cc(C(=O)NCCO)c1 | inactive |
| O=C1CCc2cc(S(=O)(=O)Nc3ccc(F)c(Cl)c3)c(F)cc2N1 | inactive |
| Nc1ncnc2c1ncn2[C@@H]1O[C@H](CO)C[C@H]1O | 0.001 µM (active) |
| O=C1NCCCc2c1oc1ccc(O)cc21 | inactive |
| CSc1cc2c(s1)c1cnn(Cc3ccccc3F)c(=O)c1n2C | inactive |
| CC1=CC(=O)C(C(C)C)=CC1=O | inactive |
| O=C(/C=C/c1cccnc1)c1ccncc1 | inactive |
| O=C1Cc2c([nH]c3ccc([N+](=O)[O-])cc23)-c2ccccc2N1 | 2.52 µM (active) |
| CCCCN(CCCC)C(=S)[S-].CCCCN(CCCC)C(=S)[S-].[Zn+2] | inactive |
| NCCNCCN | inactive |
| CCC[C@@H](NC(=O)N1C(=O)C(CC)(CC)[C@@H]1Oc1ccc(C(=O)N2CCN(C)CC2)cc1)c1ccc2c(c1)OCO2 | 20.6 µM (active) |
| C[C@@H]1CCNC(=O)c2cc3ccc(C(=O)Nc4nc5ccccc5n4CCCN(C)C)cc3n21 | inactive |
| C=C1/C(=C/C=C2\CCC[C@]3(C)[C@@H]([C@H](C)/C=C/C(=O)C4CC4)CC[C@@H]23)C[C@@H](O)C[C@@H]1O | inactive |
